Experimental data reported in PubChem BioAssay AID1851 (National Center for Advancing Translational Sciences (NCATS), 2009).
Screen size: about 16,000 compounds; about 2,600 (16%) were called active. Another 20% or so got no clear call; they are omitted. The call rests on the fitted dose curve; in most records, active means well fitted curve in the direction sought with a large enough effect; inconclusive means small, poorly fitted or top-dose-only effect, or effect the other way; inactive means no such curve, though single readings can be large or run the other way. Only a sample is shown.

Molecular target: Cytochrome P450 2D6 (Homo sapiens) (UniProt P10635)
Sequence (P10635 whole entry, looked up): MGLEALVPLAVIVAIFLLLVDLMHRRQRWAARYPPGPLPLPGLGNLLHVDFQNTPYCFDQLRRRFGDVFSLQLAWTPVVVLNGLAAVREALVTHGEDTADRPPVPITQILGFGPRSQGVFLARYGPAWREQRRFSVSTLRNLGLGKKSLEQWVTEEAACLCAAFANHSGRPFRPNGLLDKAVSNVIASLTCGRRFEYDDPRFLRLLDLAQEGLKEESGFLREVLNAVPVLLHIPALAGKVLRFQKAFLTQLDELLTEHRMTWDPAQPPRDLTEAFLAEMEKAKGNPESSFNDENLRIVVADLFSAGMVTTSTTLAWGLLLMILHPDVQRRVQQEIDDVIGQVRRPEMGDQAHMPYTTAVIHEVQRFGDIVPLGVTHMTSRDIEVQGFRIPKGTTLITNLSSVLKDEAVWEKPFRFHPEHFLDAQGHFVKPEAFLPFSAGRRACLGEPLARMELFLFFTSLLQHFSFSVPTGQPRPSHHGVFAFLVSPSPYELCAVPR
Assay: Cytochrome panel assay with activity outcomes
Conditions: recombinant CYP, pro-luciferin dealkylation, luminescence, p450-cyp2d6; series mostly up to 57.1 µM; activity, negative = inhibition: at the top concentration
On the % scale 0 is the no-effect control and ±100 the full control effect.

SMILES	AC50	activity, negative = inhibition
COc1cc(C2NC(=O)NC(O)(C(F)(F)F)C2C(=O)c2ccc(Cl)cc2)ccc1O (configuration not stated)		3.72% (inactive)
O=C(NCCc1c[nH]c2ccccc12)[C@@H]1C[C@H]1[C@@H](NP(=O)(c1ccccc1)c1ccccc1)c1ccccc1		-5.26% (inactive)
O=S(=O)(/N=C(\Sc1ccccc1)c1ccccc1)c1ccc(Cl)cc1		-7.46% (inactive)
FC(F)(F)c1ccccc1-c1ccc2ncnc(NC3CCNCC3)c2c1		-19.2% (inactive)
OCCN1CCOCCOCCN(CCO)CCN(CCO)CC1		26.6% (inactive)
Cc1cc(-c2cc(C)c(O)c(C(C)(C)C)c2)cc(C(C)(C)C)c1O		-4.06% [at 11.4 µM] (inactive)
COCCn1c(=O)c(-c2cccc(F)c2)nc2cncnc21		-2.96% (inactive)
CC1=NNC(=O)C1CCC(=O)N/N=C\c1ccccc1[N+](=O)[O-] (configuration not stated)		3.05% (inactive)
O=C(CN(Cc1ccco1)C(=O)c1ccccc1)Nc1ccc(Cl)c(Cl)c1	25.1 µM (active)	
COc1ccc(CCNc2cc(-c3ccccc3)nc3ncnn23)cc1		-25.9% (inactive)
CC(C)c1ccc(OCc2ccc(C(=O)N3CCN(c4ccccn4)CC3)cc2)cc1		7.85% (inactive)
CC(=O)N1CCC2(CC1)CCN(C(c1ccccc1)c1ccccc1)CC2	7.94 µM (active)	
COCC(=O)N1CCC[C@@]2(CCN(Cc3ccccc3)C2)C1	6.31 µM (active)	
CCN(CC)CCn1c(=S)[nH]c2cc3c(cc2c1=O)OCO3	0.631 µM (active)	
O=C(O)c1nnsc1-c1ccc(-c2snnc2C(=O)O)cc1		-3.33% [at 11.4 µM] (inactive)
COc1cccc(-c2ccc3ncnc(N(C)C)c3c2)c1	10 µM (active)	
N#CCCn1nnc2ccccc21		-4.37% (inactive)
O=C(CCCc1ccccn1)c1ccccc1		-16.5% [at 11.4 µM] (inactive)
CN1CCN(c2ncc3nc(-c4cn(C)c5ccccc45)c(=O)n(C)c3n2)CC1		11.6% (inactive)
CC(C)SC(=N)N		-10% (inactive)
COc1ccccc1CN1CCCC2(CCN(C(C)=O)CC2)C1	3.16 µM (active)	
C/C(CCN1CCCc2nc(C)c(C)cc21)=N\OC[C@@H](O)[C@@H]1O[C@@H]2OC(C)(C)O[C@@H]2[C@H]1O		1.91% [at 11.4 µM] (inactive)
Cc1noc(C)c1C(=O)N1CCC[C@@]2(CCN(Cc3nccs3)C2)C1		-11% (inactive)
COc1c(F)c(F)c(C(=O)O)c(Nc2ccc(C)cc2)c1F		-9.49% (inactive)
COc1ccccc1C(=O)O/N=C1/CCCc2c1ccc(OC)c2[N+](=O)[O-]		3.73% (inactive)
CCCc1nnc(SCC(=O)N2CCCCC2)n1CC1CCCO1 (configuration not stated)		-8.47% (inactive)

SMILES	AC50	activity, negative = inhibition
COc1ccc(-n2c(=O)c(-c3cccc(Cl)c3)nc3cncnc32)cc1		-12.5% (inactive)
Cn1c(=O)c(-c2ccc(Cl)cc2)nc2cnc(N3CCOCC3)nc21		0.0181% (inactive)
CCC1Oc2ccccc2N(CC(=O)NCCCN2CCCCC2C)C1=O (configuration not stated)	3.16 µM (active)	
Cc1cc2nc(CCN(C(=S)NCC(C)C)C3CCCC3)[nH]c2cc1C	1.12 µM (active)	
Clc1ccc2c(c1)C1=C(C(c3ccncc3)O2)C(c2ccc(Br)cc2)n2ncnc2N1 (configuration not stated)		-28.8% (inactive)
Cc1[nH]c2c(C)ccc(C)c2c1CC(=O)O		-12.2% [at 11.4 µM] (inactive)
N=C(N)CCNC(=O)[C@@H]1CCC(N)=N1		2.49% [at 11.4 µM] (inactive)
O=C(NCC1CCC(C(=O)O)CC1)OCc1ccccc1 (configuration not stated)	inactive	
CSc1nc(C)c2c(n1)N(c1ccc(C(F)(F)F)cc1)CC2		7.98% (inactive)
Cc1ccccc1Cn1nc(C)c(NC(=O)c2sc3ccccc3c2Cl)c1C		-32.5% (inactive)
COC(=O)c1c(-c2cc(OC)c(OC)c(OC)c2)c2ccnc(OCc3ncccn3)c2c(=O)n1Cc1ccnc(C)c1		-3.6% (inactive)
CCn1c(COc2ccc(C)cc2)nnc1SCc1ccc(C#N)cc1		-22.7% (inactive)
CC(C(=O)Nc1cccnc1)N1C(=O)C2C3C=CC(C3)C2C1=O (configuration not stated)		3.18% (inactive)
Cc1ccc(OC(=O)c2cccc(C(=O)Oc3ccc(C)cc3)n2)cc1		8.06% (inactive)
O=C(Nc1cccc(F)c1)Nc1ccccn1		-28.3% (inactive)
CCOC(=O)c1c(CC(C)C)csc1NC=O		-12.9% (inactive)
C=CCN=C1CC(C)(C)CC(=O)/C1=C(/O)CCC(=O)OC		-3.73% (inactive)
CS(=O)(=O)Nc1cccc(-c2nc(Nc3ccncc3)c3ccccc3n2)c1	20 µM (active)	
O=C(c1csnn1)N1CCC2(CCN(Cc3nccs3)CC2)CC1		2.94% (inactive)
COc1ccc(CC(=O)NC(=S)Nc2ccc(S(=O)(=O)NC(C)(C)C)cc2)cc1		17.1% (inactive)
COc1cc2c(cc1OC)/C(=C/C(=O)N1CCOCC1)NC(C)(C)C2	2.82 µM (active)	
CC(=O)Nc1nc(NC(C)=O)c2[nH]c(CO)nc2n1		-2.84% [at 11.4 µM] (inactive)
O=C(O)c1cc(=O)c2ccc(Cl)cc2[nH]1		12.4% (inactive)
Cc1cccc2sc(NC(=O)C3c4ccccc4Oc4ccccc43)nc12	inactive	
COc1ccc(-c2cc(C(=O)Nc3nc4c(C)cccc4s3)c3ccccc3n2)cc1OC		-7.95% (inactive)
Cn1c(=O)c(-c2ccc(Cl)cc2)nc2cnc(OCc3ccccc3)nc21		7.5% (inactive)

SMILES	AC50	activity, negative = inhibition
Nc1ncnc2c1ncn2[C@@H]1CCCO1		-11.8% (inactive)
COc1ccc(CNc2ncncc2-c2cccnc2)c(OC)c1	15.8 µM (active)	
CCCC1(C(=O)OC)C=C2C(=C(C)C(=O)C2C)CN1 (configuration not stated)		1.18% (inactive)
O=C(/C=C\c1ccc2c(c1)OCO2)c1ccc(F)cc1	2 µM (active)	
O=C(O)[C@@H]1CCCN1		-2.04% [at 11.4 µM] (inactive)
COC(=O)[C@@]1(Cc2ccccc2)[C@H]2c3cc(C(=O)N4CCCC4)n(Cc4c(CO)[nH]cc(C)c4=O)c3C[C@H]2CN1C(=O)c1ccccc1	12.6 µM (active)	
COc1ccc(NC(=S)Nc2ccccc2)cc1		-11.8% [at 11.4 µM] (inactive)
O=C(CSc1ccccc1C(=O)O)NCc1ccco1		32.7% (inactive)
CCNc1nc(NCC)nc(N(C)N)n1		-24.1% (inactive)
CCOC(=O)Nc1nc(-c2ccccc2)c(C)s1		1.52% [at 11.4 µM] (inactive)
CN(CCc1ccccn1)c1ccc2c(c1)Cc1ccccc1-2	3.16 µM (active)	
O=C(CCNC(=O)Cn1cnc2ccccc2c1=O)NCC1COc2ccccc2O1 (configuration not stated)		16.6% (inactive)
CCn1c(=O)c2c(nc3n2CCS3)n(C)c1=O		4.82% (inactive)
COCCn1nc2cc(C(=O)NCc3cc(C(F)(F)F)cc(C(F)(F)F)c3)ccc2c1OC	2.51 µM (active)	
CCCCc1c(O)nc(SCCN(C)C)n(-c2ccccc2)c1=O		-18.2% (inactive)
c1ccc(-c2nc(N3CCCCCC3)nc(-n3ccnc3)n2)cc1	14.1 µM (active)	
CC1=C(C(=O)OCc2ccccc2)C(c2cccnc2)c2c(n(C)c(=O)n(C)c2=O)N1 (configuration not stated)		-24.1% (inactive)
Cc1ccc(N=Nc2c(N)n(-c3ccccc3)[nH]c2=O)cc1		-7.5% (inactive)
CC(=O)c1cc2ccccc2oc1=O		-7.3% [at 25.6 µM] (inactive)
C[C@@H](C(=O)Nc1ccc2ccccc2c1)[C@H]1C[C@]1(C)[C@H](NS(=O)(=O)c1ccc2ccccc2c1)c1ccccc1	3.16 µM (active)	
Cn1c(N)c(N=Nc2ccc(S(N)(=O)=O)cc2)c(=O)n(C)c1=O		5.11% [at 11.4 µM] (inactive)
COc1ccc(Sc2ccc(NC(=O)c3ccccc3Cl)cc2C#N)cc1		-7.88% (inactive)
Cn1cc(-c2nc3cnc(Oc4cccc(Cl)c4)nc3n(CCC#N)c2=O)c2ccccc21		-4.89% (inactive)
O=C(c1cnccn1)N1CCC2(CC1)CN(Cc1nccs1)C2		8.12% (inactive)
Cc1ccccc1Cn1cc(NC(=O)CSc2nc3c(c(C(F)(F)F)n2)CCc2ccccc2-3)cn1		-12.6% (inactive)
CCn1nc(C(=O)Nc2ccccc2C)c(Cl)c1Cl		0.463% (inactive)

SMILES	AC50	activity, negative = inhibition
Cc1c(Cl)cccc1NC(=O)C[C@H]1Sc2ccccc2NC1=O		-12% [at 11.4 µM] (inactive)
O=C1c2ccccc2C(=O)N1CC(=O)N1c2ccccc2CCc2ccccc21		-0.19% (inactive)
CC(=O)Nc1ccc(S(=O)(=O)NC(CC(=O)NCCCN2CCOCC2)C(C)C)cc1 (configuration not stated)		-17.2% (inactive)
COC(=O)CCSc1cc([N+](=O)[O-])cc2c1c(C1OCCS1)nn2-c1ccccc1 (configuration not stated)	12.6 µM (active)	
CC(C)c1nc2oc3ccccc3c(=O)c2c(=O)n1-c1ccccc1		1.39% (inactive)
Cc1cnc(CNc2cc(-c3ccccc3C(F)(F)F)ncn2)cn1		3.41% (inactive)
c1ccc(N2CCN(CCCOc3ccc4c(c3)OCO4)CC2)cc1	0.126 µM (active)	
CCCCNN		-18.7% [at 11.4 µM] (inactive)
CC(C(=O)NC1CCCC1)N(C(=O)c1ccc(-c2ccccc2)[nH]1)c1ccccc1F (configuration not stated)		-20.3% (inactive)
Nc1[nH]c(=O)nc2c1ncn2[C@H]1O[C@@H](CO)[C@@H](O)[C@@H]1O		7.59% [at 11.4 µM] (inactive)
FC(F)(F)c1ccccc1-c1ccc2ncnc(NC3CC3)c2c1	20 µM (active)	
Cc1noc(C)c1-c1cncnc1Nc1ccccc1		-7.49% (inactive)
C1CCc2nnnn2CC1		-1.71% (inactive)
O=C(Nc1ccc2c(c1)OCCO2)c1cc2sccc2n1Cc1ccccc1	7.94 µM (active)	
Cc1ccc(SCN2CCCCC2)cc1 (tested in a mixture with another compound)		-7.47% [at 11.4 µM] (inactive)
CCCS(=O)(=O)N1CCCC(C(=O)NCCN2CCOCC2)C1 (configuration not stated)		4.14% (inactive)
COc1ccc(C2=NC(C(F)(F)F)(C(F)(F)F)c3c(n(C)c(=O)n(C)c3=O)N2)cc1		2.5% (inactive)
CCCC(=O)Nc1nnc(CCN2CCCCC2)s1	15.8 µM (active)	
COc1ccc(Oc2ncc3nc(CCc4ccccc4)c(=O)n(C4CC4)c3n2)cc1		-13.8% (inactive)
CN(C)CCn1c(C(=O)O)cc2ccccc21	inactive	
CCNc1ncc2nc(-c3ccc(Cl)cc3)c(=O)n(Cc3ccc(F)cc3)c2n1		-0.819% (inactive)
NC(=O)c1ncn([C@@H]2O[C@@H](CO)[C@@H](O)[C@H]2O)c1O		3.94% (inactive)
O=C(COc1ccc(Cl)cc1)N(Cc1ccccc1)c1ccccn1		5.58% (inactive)
CCn1c(C)[n+](CCCS(=O)(=O)[O-])c2cc(Cl)c(Cl)cc21		2.13% (inactive)
